In PubChem BioAssay AID751 (NMMLSC, 2007):
In all, about 24,000 compounds went through this assay and about 40 (0.2%) were called active.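 How the source made its calls: active means inhibition of disassembly above about 33% (limit read from the data); inconclusive means likely self-fluorescent, control bead median signal at least 40; inactive means the rest.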 Shown is part of a subset that was picked to be rich in actives.

The molecules below were run on 26S proteasome (yeast, GFP-tagged, ATP-dependent disassembly) (assay: inhibitors of ATP-driven 26S proteasome dissociation, primary screen, biochemical, bead-based flow cytometry, GFP-tagged proteasome (AID 751;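 further: plate controls were ATP control with full disassembly for no effect and ATP-gamma-S intact proteasomes for full effect; higher percent means more bead fluorescence retained so stronger block of disassembly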)). Settings: anti-FLAG beads, active compounds read high, concentration not given here.

Row | Structure (SMILES) | inhibition of disassembly
1 | CCN(CC)CCNC(=O)C1c2ccccc2C(=O)N(C)C1c1cn(C)c2ccccc12 (centres undefined) | -2.19% (inactive)
2 | Cc1ccccc1N1CC(c2nc3ccccc3[nH]2)CC1=O (centres undefined) | 2.43% (inactive)
3 | CC1CCC(NC(=O)c2ccc(N3CCCC3=O)cc2)CC1 (centres undefined) | 5.08% (inactive)
4 | CCOc1cc(S(=O)(=O)NCc2ccc3c(c2)OCO3)ccc1F | -0.11% (inactive)
5 | O=C(Nc1nc2ccc(S(=O)(=O)N3CCCC3)cc2s1)C1CCCO1 (centres undefined) | -0.99% (inactive)
6 | COc1ccc(C2C(C(=O)Nc3ccccc3OC)=C(C)Nc3nnnn32)c(OC)c1 (centres undefined) | -0.27% (inactive)
7 | COc1ccccc1C(=O)NCCn1cc(SCC(=O)NCc2ccco2)c2ccccc21 | 0.52% (inactive)
8 | CC1CCCN(C(=O)c2ccc3c(c2)C(=O)N(CCC2=CCCCC2)C3=O)C1 (centres undefined) | -0.2% (inactive)
9 | CCOC(=O)N1CCN(S(=O)(=O)c2cc(Br)cc3c2N(C(=O)C2CC2)CC3)CC1 | 3.18% (inactive)
10 | Cc1noc(C)c1S(=O)(=O)N(CC(=O)NCc1ccc(Cl)cc1)c1ccc2c(c1)OCO2 | -0.25% (inactive)
11 | COc1ccc(OC)c(NC(=O)CC(Cc2ccccc2OC)C(=O)O)c1 (centres undefined) | -1.04% (inactive)
12 | Cc1noc(C)c1S(=O)(=O)Nc1ccc(C(=O)O)cc1 | 1.24% (inactive)
13 | COc1ccc(N2C(=O)CCC(C(=O)N(C)C3CCCCC3)C2c2ccc(OC)c(OC)c2)cc1 (centres undefined) | -1.19% (inactive)
14 | CCOC(=O)Cn1c(=O)oc2cc(S(=O)(=O)N(C)Cc3ccco3)ccc21 | 0.3% (inactive)
15 | COc1ccc(CN2CN(C(C)C)CSC2=S)cc1 | -0.35% (inactive)
16 | O=C1c2ccncc2C(=O)N1C1CCCCC1 | -0.82% (inactive)
17 | CCOc1cc2c(cc1OCC)C(C(=O)O)C(c1ccc(OC)c(O)c1)N(C)C2=O (centres undefined) | 0.12% (inactive)
18 | CCOC(=O)c1ccc(NC(=O)CS(=O)(=O)c2cn(CC)c3ccccc23)cc1 | -1.63% (inactive)
19 | COc1cccc(N2C(=O)C3CCCN3C2c2ccc(F)cc2)c1 (centres undefined) | 137% (active)
20 | Cc1cccc(NC(=O)CSc2nc3c(c(=O)[nH]2)CCC3)c1C | 0.47% (inactive)
21 | CCCN(CCC)CCNC(=O)c1cc2c(C)nc3ccccc3c2o1 | 5.25% (inactive)
22 | Nc1ccc(-n2nncc2-c2ccco2)cc1 | -0.06% (inactive)
23 | Fc1ccccc1C(c1nnnn1Cc1ccc2c(c1)OCO2)N1CCN(Cc2ccccc2)CC1 (centres undefined) | -0.69% (inactive)
24 | Cc1ccc(-c2nc(CS(=O)CC(=O)N3CCN(c4ncccn4)CC3)c(C)o2)cc1 (centres undefined) | 4.64% (inactive)
25 | O=C(CCN1C(=O)c2ccncc2C1=O)Nc1ccc2c(c1)OCCO2 | -0.98% (inactive)
26 | CCOCC(=O)Nc1sc2c(c1C(=O)OCC)CCCC2 | 1.13% (inactive)
27 | Cc1cc(C)c(C)c(S(=O)(=O)Nc2ccc(O)cc2)c1C | 0.6% (inactive)

Row | Structure (SMILES) | inhibition of disassembly
28 | CCCOC(=O)Nc1sc2c(c1C(=O)OCC)CCC2 | 1.34% (inactive)
29 | C=CCn1c(COc2ccccc2F)nnc1SCC(=O)N1CC(=O)Nc2ccccc21 | -0.82% (inactive)
30 | O=C1CC(c2cccc(Br)c2)C2=C(CCCC2=O)N1 (centres undefined) | 2.93% (inactive)
31 | Cn1c(=O)[nH]c(=O)c2c1nc(N(CCO)Cc1ccccc1)n2Cc1ccccc1Cl | 0.72% (inactive)
32 | Cc1nn(-c2ccccc2)c2[nH]c(C(F)(F)F)cc(=O)c12 | 0.28% (inactive)
33 | CCCn1nnc2sc3c(c2c1=O)CCC(C)C3 (centres undefined) | -0.93% (inactive)
34 | COc1ccc(CN(C(=O)c2cccs2)c2nccs2)cc1OC | 0.76% (inactive)
35 | Cc1noc(/C=C/N(C)C)c1S(=O)(=O)N1CCCC(C(=O)NCc2ccco2)C1 (centres undefined) | -7.75% (inactive)
36 | CCOC(=O)C1C(=O)C=C(c2ccc(OC)cc2)CC1c1ccco1 (centres undefined) | -0.2% (inactive)
37 | COc1cc(C2C(C(=O)Nc3ccccc3OC)=C(C)Nc3ncnn32)ccc1O (centres undefined) | -1.23% (inactive)
38 | O=C(Nc1c2c(nn1-c1ccc(F)cc1)CS(=O)C2)C12CC3CC(CC(C3)C1)C2 (centres undefined) | -2.52% (inactive)
39 | COc1cccc(-n2c(Cc3cc(=O)[nH]c(=O)[nH]3)nnc2SCC(=O)Nc2ccccc2)c1 | -1.55% (inactive)
40 | Cc1ncn(C23CC4CC(CC(O)(C4)C2)C3)n1 | -1.21% (inactive)
41 | Cc1cc(C(=O)NCCCc2ccccc2)no1 | 0.81% (inactive)
42 | O=C(Nc1nsc(-c2ccccc2)n1)c1ccncc1 | -0.11% (inactive)
43 | O=C(CN1CCN(c2ncc(C(F)(F)F)cc2Cl)CC1)Nc1ccc2c(c1)OCO2 | 2.15% (inactive)
44 | COC(=O)C1C(=O)c2c([nH]c(C(=O)OCCSC)c2C)CC1C (centres undefined) | -0.89% (inactive)
45 | Cn1c(COc2ccc(Cl)cc2)nc2ccccc2c1=O | -1.78% (inactive)
46 | O=C(COc1ccccc1F)NC1CC1 | -1.13% (inactive)
47 | Cn1cccc1Cc1nnc(SCC(=O)NCc2ccc3c(c2)OCO3)n1CCc1ccccc1 | 1.04% (inactive)
48 | COc1ccc(S(=O)(=O)NC2(C(F)(F)F)N=C3SCCN3C2=O)cc1 (centres undefined) | 0.29% (inactive)
49 | COc1ccccc1NC(=O)CN1CCN(S(=O)(=O)c2ccc(Br)cc2)CC1 | -0.52% (inactive)
50 | NS(=O)(=O)c1cc2c(cc1Cl)NC(C(Cl)Cl)NS2(=O)=O (centres undefined) | -0.98% (inactive)
51 | O=C(CN1C(=O)COc2ccccc21)NCCN1CCc2ccccc2C1 | -0.95% (inactive)
52 | Nc1nc(SCCOc2ccccc2)n[nH]1 | 1.41% (inactive)
53 | CCOC(=O)C1CCN(C(=O)Cc2c(C(=O)O)[nH]c3ccccc23)CC1 | 1.78% (inactive)
54 | Cc1cc(=O)n2nc(N3CCCC(C(=O)NCCC4=CCCCC4)C3)sc2n1 (centres undefined) | -1.75% (inactive)
